High-throughput results: PubChem, several laboratories
CYP2C19 activ = human CYP2C19 activators, primary screen, biochemical, luminescence; Cytochrome P450 2C19 (Homo sapiens), P33261; recombinant CYP2C19, luciferin-H EGE luminescence; active compounds read high; 0 = fully inhibited enzyme, 1 = untreated enzyme; activation factor at 5 µM; 96,000 tested, under 10 active; AID 1025, 2008;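 active = activation factor of at least 2 at 5 µM in the primary screen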;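 note: 0 = wells with 2.5 mM tranylcypromine and 1 = vehicle-only wells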
CYP2C9 inh = blockers of cytochrome P450 2C9 activity – biochemical, luminescence, ADME assay, primary screen; P11712; CYP2C9 Supersomes, luciferin-H conversion; inhibition, % at 5 µM; actives 20% (n = 96,000);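 active = blocking of liver enzyme CYP2C9 beyond about 50% at 5 µM, limit read from the data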
Target sequence (P11712 whole entry, looked up): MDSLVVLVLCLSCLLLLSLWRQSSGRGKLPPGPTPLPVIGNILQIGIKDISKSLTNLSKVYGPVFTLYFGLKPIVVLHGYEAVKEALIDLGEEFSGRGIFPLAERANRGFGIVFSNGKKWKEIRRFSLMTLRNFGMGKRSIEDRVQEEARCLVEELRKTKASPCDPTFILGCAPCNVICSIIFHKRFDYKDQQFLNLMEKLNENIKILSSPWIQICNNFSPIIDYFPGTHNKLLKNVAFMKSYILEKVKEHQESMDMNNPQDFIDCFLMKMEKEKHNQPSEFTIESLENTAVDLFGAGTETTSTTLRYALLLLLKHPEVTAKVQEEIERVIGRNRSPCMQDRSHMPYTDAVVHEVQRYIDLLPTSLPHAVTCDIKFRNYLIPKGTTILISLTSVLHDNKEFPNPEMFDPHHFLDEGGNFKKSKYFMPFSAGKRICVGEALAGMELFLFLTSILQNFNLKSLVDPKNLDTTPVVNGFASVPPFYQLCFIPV
D1 allo mod = D1 CRE-luciferase signal change, two-sided – cell-based, HEK293 D1, dopamine EC30, D1 allosteric modulator project, primary screen; D(1A) dopamine receptor (Homo sapiens), P21728; dopamine EC30 potentiation; actives deviate in either direction; B-score at 10 µM; actives 5.9% (n = 58,000);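 active = luminescence count or its row- and column-corrected plate score outside the 99.7% band of the plate's sample wells, on either side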
hDAT+cocaine = changed hDAT dopamine uptake under cocaine IC80, either direction, primary screen, cocaine antagonist project, cell-based, LLC-PK1 hDAT, [14C]-dopamine uptake, MLSMR; Sodium-dependent dopamine transporter (Homo sapiens), Q01959; actives 1.3% (n = 110,000); LLC-PK1 hDAT cells, [14C]-dopamine uptake with cocaine IC80; actives deviate in either direction; AID 449768, 2010; B-score at 10 µM;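 active = Z score or B-score, a plate-position-corrected score, falls beyond the plate's 99.7% confidence bounds, in either direction; inactive = both scores lie inside the 99.7% bounds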;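 note: scored against the spread of the other compound wells on the same plate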
CYP2C9 activ = human CYP2C9 activators, primary screen, biochemical, luminescence | Cytochrome P450 2C9 (Homo sapiens), P11712 | recombinant CYP2C9, luciferin-H conversion; active compounds read high; factor 1 = untreated enzyme, 0 = blocked | activation factor at 5 µM | actives 1.4% (n = 96,000);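 active = activation factor of 2 or more for CYP2C9 at a 5 µM dose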;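 note: 0 = sulfaphenazole-blocked wells and 1 = vehicle-only wells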
CYP2C19 inh = blockers of cytochrome P450 2C19 activity – biochemical, luminescence, ADME assay, primary screen; CYP2C19 Supersomes, luciferin-H EGE luminescence, 30 min; P33261; actives 21% (n = 96,000); inhibition, % at 5 µM;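 active = CYP2C19 inhibition above a set limit at 5 µM in the primary screen, cut at about 50% in these data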;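 note: plate controls were negative control wells for no effect and 2.5 mM tranylcypromine positive control for full effect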
The depositor's hits bear a star; x = no result shown. An excerpt weighted towards active compounds, which were near 28% of everything screened.

SMILES	CYP2C19 activ	CYP2C9 inh	D1 allo mod	hDAT+cocaine	CYP2C9 activ	CYP2C19 inh
O=C(NC1=NCCS1)c1ccc(Br)s1	1	-1.3	x	0.641	1	-3.8
Cc1ccc(OCC(=O)N2CC3(C)CC2CC(C)(C)C3)cc1 (stereo unspecified)	x	x	x	1.73	x	x
COCCN(C(=O)CSc1nnc(Nc2ccccc2F)s1)c1c(N)n(Cc2ccccc2)c(=O)[nH]c1=O	0.7	62.2*	x	1.47	0.4	31.9
Cc1cc(C)c2nc(N3CCCC(C(=O)N4CCC(C(N)=O)CC4)C3)sc2c1 (stereo unspecified)	1	-4.0	-4.15*	0.65	1	0.7
CCOc1c(Cl)cc(CNCC(C)C)cc1OC	0.3	1.1	x	0.215	1	70.6*
CC(=O)Nc1cc(C(=O)N2CCN(C)CC2)ccc1Sc1ccc(C)cc1	0.6	5.4	x	0.0734	0.9	39.0
O=c1c2ccccc2nc2n1CCC2O (stereo unspecified)	x	x	x	-0.835	x	x
CCOCCCNc1nc2c(c(=O)[nH]c(=O)n2C)n1CCCc1ccccc1	0.9	24.9	x	0.279	0.8	13.9
Cc1ccc(C2C(C(=O)c3cccs3)=C(O)C(=O)N2CCN2CCOCC2)o1 (stereo unspecified)	1.2	-16.9	-1.54	-1.2	1.2	-16.6
CC(C)CCNc1ncnc2c1nnn2Cc1ccccc1Cl	0.8	-139.3	2.55	-1.32	2.4*	15.1
O=C(Nc1nccs1)c1ccc(COc2ccc(F)cc2)o1	0.9	9.9	-0.00649	-0.000322	0.9	14.2
CC(C)C(=O)Nc1ccc(NC(=O)c2ccccn2)cn1	0.9	4.1	-4.92*	-1.53	1	13.5
COc1ccc(NC(=O)CN(C)S(=O)(=O)c2ccc(Cl)cc2)cc1Cl	0.9	6.0	x	-0.449	0.9	6.0
Cc1ccc(NC(=O)CSc2nnc(Cc3cccn3C)n2-c2ccc(F)cc2)c(C)c1	0.8	67.9*	-0.465	-0.966	0.3	21.5
CCN(C(=O)CSc1nc2ccccc2n1CCc1ccccc1)C1CCS(=O)(=O)C1 (stereo unspecified)	0.3	-4.4	x	1.15	1	66.8*
COc1cccc(OC)c1C(=O)NN1CCCCC1	1	-12.6	x	-0.618	1.1	-3.6
COc1ccc(-n2c(SCC(N)=O)nnc2-c2ccc(NS(=O)(=O)c3ccc(C)cc3)cc2)cc1	0.8	72.7*	x	-0.279	0.3	17.7
COc1ccc(Cl)cc1NC(=O)c1nc2nc(C)cc(C(F)F)n2n1	1.2	-263.0	-0.00852	-0.23	3.6*	-17.8
COC(=O)c1ccc(CSc2nnc(Nc3cccc(OC)c3)s2)o1	0.7	40.1	x	0.095	0.6	33.3
CC(=O)C1=C(O)C(=O)N(CCCCCC(=O)O)C1c1ccc(N(C)C)cc1 (stereo unspecified)	1	-10.4	-0.972	-0.493	1.1	-1.9
CCN1C(=O)N(c2ccc(Cl)cc2)C(C)=CC1(C)C	0.7	10.6	x	0.239	0.9	25.8
CCOC(=O)c1ccc(CSc2ncn[nH]2)o1	0.8	4.3	x	-1.26	1	20.6
O=C(OCCN(C1=NS(=O)(=O)c2ccccc21)c1ccccc1Cl)c1ccc(Cl)cc1	0.6	87.2*	x	1.23	0.1	43.8
CC(C)CCNC(=O)C(c1ccco1)N(Cc1ccccc1)C(=O)c1snc(C(N)=O)c1N (stereo unspecified)	0.5	23.7	-1.64	1.12	0.8	49.4
COc1ccc(CCN(Cc2cc3cc(C)cc(C)c3nc2Cl)C(=O)C2CC2)cc1	0.6	38.9	x	x	0.6	36.6
SMILES	CYP2C19 activ	CYP2C9 inh	D1 allo mod	hDAT+cocaine	CYP2C9 activ	CYP2C19 inh
O=C(C1=C[C@H](c2ccccc2)C[C@H](OCc2ccc(CO)cc2)O1)N1CCN(Cc2ccc3c(c2)OCO3)CC1	x	x	x	1.19	x	x
CCCc1nc2ccccc2c(=O)n1/N=C/c1c(C)[nH]n(-c2ccc(C)cc2)c1=O	0.9	67.4*	-1.2	0.0311	0.3	12.3
CCOc1ccccc1C(=O)Nc1ccc(S(=O)(=O)N2CCOCC2)cc1	0.5	-230.5	-1.09	-0.052	3.3*	54.3*
COc1ccc(S(=O)(=O)N(C)CC(=O)Nc2ccccc2OC)cc1	0.3	-15.2	x	-0.151	1.2	73.1*
COC(=O)C1=C(C)N(CCc2ccc(OC)c(OC)c2)C(=O)C1	0.4	16.3	x	-0.697	0.8	64.7*
O=c1nc2ccccc2c2n1CC(CN1CCN(c3ccccc3F)CC1)N2 (stereo unspecified)	1	36.1	x	0.0574	0.6	-1.4
CC1(C)CC2CC(C)(CN2C(=O)COC(=O)Cn2[nH]c(=O)c3ccccc3c2=O)C1 (stereo unspecified)	0.7	26.4	x	-0.25	0.7	31.6
O=C(CCN1C(=O)c2ccccc2C1=O)Nc1sc2c(c1C(=O)NCc1ccco1)CCCC2	0.2	92.1*	-0.292	1.31	0.1	75.9*
Cc1cc(C)n2nc(SCc3cc(=O)oc4ccc5ccccc5c34)nc2n1	1.1	5.6	x	x	0.9	-6.4
O=C(N1CCN(Cc2ccc3c(c2)OCO3)CC1)C12CC3CC(CC(C3)C1)C2	0.3	50.0*	-0.0468	x	0.5	65.7*
CCOc1ccccc1OCCOc1cccc(C(F)(F)F)c1	0.8	-35.3	x	-0.998	1.4	19.7
Cc1csc(SCCN2C(=O)c3ccccc3C2=O)n1	0.2	71.3*	-0.435	2.7	0.3	81.8*
COc1ccccc1-n1c(C)nnc1SCC(=O)Nc1cccc(C(C)=O)c1	0.7	31.4	-0.00973	1.34	0.7	25.2
COc1cccc(CNn2c(-c3cccc(C)c3)nc3ccccc3c2=O)c1O	0.2	43.8	0.0308	1.75	0.6	80.1*
Cn1c(C(C#N)C(=O)c2sc3ccccc3c2Cl)nc2ccccc21 (stereo unspecified)	0.8	71.1*	0.0537	0.0965	0.3	22.1
CS(=O)(=O)N(CC(=O)NCc1ccco1)c1ccc(Cl)c(C(F)(F)F)c1	0.8	-27.5	-1.01	-0.695	1.3	23.8
Cc1cc2occ(CC(=O)NC3=NCCS3)c2cc1C(C)C	0.7	-19.9	x	-0.852	1.2	26.3
O=C(Nc1ccc2c(c1)OCO2)c1ccc(COc2ccc3c(c2)CCC3)o1	0.6	40.1	0.361	0.0467	0.6	38.5
CS(=O)(=O)N(CC(=O)Nc1ccc2c(c1)OCO2)c1ccccc1	0.7	20.7	x	-1.01	0.8	26.9
Cc1nc(SCC(=O)NCc2ccco2)c2oc3ccccc3c2n1	0.1	89.2*	x	-0.503	0.1	89.4*
N#Cc1nc(Cc2cccc3ccccc23)oc1N1CCOCC1	0.5	16.6	1.87	0.0464	0.8	48.4
Cc1cc(C(=O)CN2CC(C)OC(C)C2)c(C)n1-c1ccccc1 (stereo unspecified)	1	8.2	-1.45	-1.47	0.9	4.4
COc1ccc(NC(=O)C(CC(C)C)NC(=O)c2ccccc2C)cn1 (stereo unspecified)	0.5	51.6*	1.23	-0.548	0.5	53.9*
Cc1ccc(S(=O)(=O)N/N=C/c2ccc(C(=O)O)cc2)cc1	1.1	-11.7	x	-1.28	1.1	-11.3
CC(SCC(=O)Nc1ccc(S(=O)(=O)N2CCCCC2)cc1)C(=O)O (stereo unspecified)	0.9	56.3*	x	-0.742	0.4	6.6
